Assay outcomes deposited in PubChem BioAssay by Broad Institute.
Pf Dd2 inh: P. falciparum Dd2 growth inhibition; 94,000 tested, 2.3% active; SYBR Green, 72 h; stronger effect = lower value; activity change, % at 10 µM; in the data active means activity change below about -80%
Tcruzi prolif: blocks T. cruzi growth in NIH3T3 culture; T. cruzi beta-gal in NIH3T3, GalScreen luminescence, 90 h; 77,000 tested, 5.9% active; inhibition, % at 8.34 µM; AID 624255;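 active means mean inhibition above about 93%, with at least 55% of replicates each passing it, limit read from the data, passing the limit was not always enough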
C diff growth: inhibitors of Clostridium difficile growth | growth activity, negative = inhibition, % at 16 µg/mL (by protocol) | Clostridium difficile clinical isolate growth, OD600, 24 h; stronger effect = lower value | 86,000 tested, 0.25% active;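 active means mean growth activity at or below -80% and every replicate also at or below -80%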;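 further: 0% = DMSO wells and -100% = levofloxacin 16 µg/mL wells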
The depositor's hits bear a star; . = no result shown. An excerpt weighted towards active compounds, which were near 6.7% of everything screened.

SMILES	Pf Dd2 inh	Tcruzi prolif	C diff growth
O=C(N[C@@H]1CC[C@@H](CC(=O)N2CCOCC2)O[C@H]1CO)c1ccccn1	-1	20	2
COc1ccc2c3c([nH]c2c1)[C@H](CO)N(C(=O)C1CCCC1)CC31CCN(Cc2nccs2)CC1	-83*	.	-2
Cc1noc(C)c1S(=O)(=O)N(C)C[C@H]1OCCCC[C@H](C)Oc2ccc(NC(=O)CCCN(C)C)cc2C(=O)N([C@@H](C)CO)C[C@@H]1C	13	.	-8
COc1ccc2c3c([nH]c2c1)[C@@H](CO)N(Cc1cccc(F)c1)CC31CCN(Cc2ccccn2)CC1	-92*	.	4
C[C@@H]1CN([C@@H](C)CO)C(=O)Cc2cc(NC(=O)Nc3ccc4c(c3)OCO4)ccc2O[C@H]1CN(C)Cc1ccc2c(c1)OCO2	-87*	70	6
C[C@H]1CN([C@@H](C)CO)C(=O)c2cc(NS(=O)(=O)c3ccc(Cl)cc3)ccc2O[C@@H]1CN(C)Cc1ccc(C(=O)Nc2ccccc2N)cc1	-43	86	4
CN1CCN(C(=O)C[C@H]2C[C@H]3c4cc(NC(=O)CC5CC5)ccc4O[C@H]3[C@@H](CO)O2)CC1	13	-5	2
O=S(=O)(Cc1ccccc1)N1CCCCN2[C@@H](CO)[C@H](c3ccc(-c4ccc(F)cc4)cc3)[C@@H]2C1	-31	94	40
C[C@H](CO)N1C[C@H](C)[C@@H](CN(C)C(=O)C2CCCCC2)Oc2cc(Br)ccc2S1(=O)=O	-2	56	8
CCC(=O)Nc1ccc2c(c1)C(=O)N(C)[C@H]1CC[C@H](CC(=O)N[C@@H](C)c3ccccc3)O[C@@H]1CO2	-7	21	0
O=C(C[C@H]1CC[C@H]2[C@@H](COC[C@H](O)CN2Cc2ccc(Oc3ccccc3)cc2)O1)N1CCc2ccccc2C1	-46	43	18
N#C[C@@H]1[C@@H](c2ccccc2-c2ccccc2F)[C@H](CO)N1C(=O)C1CC1	-88*	.	-9
C[C@@H]1CN([C@@H](C)CO)C(=O)c2cccc(NC(=O)Nc3ccc(C(F)(F)F)cc3)c2O[C@H]1CN(C)Cc1ccc(C(=O)Nc2ccccc2N)cc1	-85*	.	18
O=C(Cc1cccnc1)N1CC(=O)N2[C@H](CO)[C@@H](c3ccc(C#CC4CC4)cc3)[C@@H]2C1	-7	.	-7
O=C(c1cccc(F)c1)N1CCCCN2[C@@H](CO)[C@@H](c3ccc(-c4ccccc4)cc3)[C@@H]2C1	-58	33	48
Cc1noc(C)c1S(=O)(=O)Nc1ccc2c(c1)C(=O)N([C@H](C)CO)C[C@@H](C)[C@@H](CN(C)Cc1ccc(Oc3ccccc3)cc1)O2	-14	66	.
Cc1noc(C)c1S(=O)(=O)N(C)C[C@H]1Oc2ccc(NC(=O)Nc3cccc4ccccc34)cc2CC(=O)N([C@@H](C)CO)C[C@@H]1C	-51	39	-8
Cc1ccccc1-c1ccc([C@H]2[C@@H](CO)N3C(=O)CN(C(=O)Nc4ccc(F)cc4)C[C@@H]23)cc1	-25	.	-6
C[C@H](CO)N1C[C@H](C)[C@@H](CN(C)CC2CCCCC2)Oc2c(NC(=O)CCCCCC(=O)Nc3ccccc3N)cccc2C1=O	-88*	.	5
COc1cccc(-c2ccc([C@H]3[C@H]4CN(C(=O)NC(C)C)CCCCN4[C@H]3CO)cc2)c1	17	91	-4
COc1ccc2c3c([nH]c2c1)[C@@H](CO)N(Cc1ccc(Cl)cc1)CC31CCN(Cc2nccs2)CC1	-88*	.	-5
C[C@@H]1CN([C@@H](C)CO)S(=O)(=O)c2ccc(/C=C/c3ccccc3)cc2O[C@@H]1CN(C)C(=O)c1ccccc1	-68	127*	-1
C/C=C/c1ccc2c(c1)O[C@@H](CN(C)C(=O)c1ccccc1)[C@H](C)CN([C@H](C)CO)S2(=O)=O	-16	.	5
CCC(=O)N(C)C[C@@H]1Oc2cc(-c3ccccc3F)ccc2S(=O)(=O)N([C@@H](C)CO)C[C@H]1C	21	-55	-2
C[C@@H]1CN([C@H](C)CO)C(=O)c2cc(NC(=O)Nc3ccc4c(c3)OCO4)ccc2O[C@@H](C)CCCCO[C@@H]1CN(C)S(=O)(=O)c1ccc(Cl)cc1	-88*	51	7
C[C@@H]1CN([C@@H](C)CO)C(=O)c2cc(NS(=O)(=O)c3cccs3)ccc2O[C@@H](C)CCCCO[C@H]1CN(C)C(=O)Nc1ccc(F)cc1	-81*	68	7
CO[C@@H]1CN(C)C(=O)c2ccc(NS(C)(=O)=O)cc2OC[C@@H](C)N(C(=O)C2CCC2)C[C@@H]1C	.	35	.
